Pf growth 96h: P. falciparum growth inhibition at 96 hour, primary screen for plastid delayed-death inhibitors; hit rate 6.9% among 320,000; AID 504834; Potency, µM (doses to about 28.7 µM), for the others: at the highest dose activity change, negative = inhibition, most hits filed as inhibitors; P. falciparum luciferase reporter growth, 96 h; also: potency is read from the fitted curve at half-maximal effect
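Compounds incubated with erythrocytes infected by luciferase-expressing P. falciparum (2% hematocrit, 0.05% parasitemia final) for 96 hours, 37 C in 5% CO2. Growth inhibition scored as decreased luciferase luminescence.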
Lassa entry inh: blocks Lassa virus binding to or entry into cells; Lassa virus pseudotype entry inhibition, cell reporter; Potency, µM (doses to about 37.9 µM), for inactives: at the top dose activity change, negative = inhibition, usual class: inhibitors; hit rate 1.2% among 300,000; AID 540256; calls by dose curve; tested in HEK293 cells; also: potency is read from the fitted curve at half-maximal effect; nearly all actives have a fitted effect of over 50% in size
MARV entry inh: blocks Marburg virus binding to or entry into cells | Marburg virus pseudotyped entry inhibition, cell reporter | Potency, µM (series often up to 37.8 µM), for the others: at the top dose activity change, negative = inhibition, hits mostly inhibitors | hit rate 1.8% among 300,000 | AID 540276; calls by dose curve; tested in HEK293 cells; also: potency is read from the fitted curve at half-maximal effect
Pf growth 48h: P. falciparum growth inhibition at 48 hours (one generation) | hit rate 5.9% among 310,000 | AID 504832 | P. falciparum luciferase growth in erythrocytes, 48 h | Potency, µM (top dose mostly 28.7 µM), for inactives: at the top dose activity change, negative = inhibition, most hits filed as inhibitors; also: potency is read from the fitted curve at half-maximal effect
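Luciferase-expressing P. falciparum in infected erythrocytes (2% hematocrit, 0.1% parasitemia final) in RPMI 1640/0.5% Albumax were exposed to compound for 48 hours at 37 C, 5% CO2; growth read as luminescence.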
HCMV antiviral: blocks human cytomegalovirus replication; HFF cells, HCMV-luciferase reporter, 72 h; active compounds read low; activity change, negative = inhibition, % at 57.5 µM; AID 1259415; hit rate 4.5% among 410,000; in the data active = activity change below about -60%; inconclusive = no clear call, values can overlap the other calls; inactive = above about -39%
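HFF cells seeded 16 h at 37C, treated with compounds, infected with luciferase-reporter HCMV at MOI 1 PFU/cell; luciferase read at 72 h post infection, normalized to buffer-only and Salinomycin controls.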
HCV inh: HCV inhibition | Potency, µM (titrated, usually from 41.8 µM), inactives show at the highest dose activity change, negative = inhibition, actives largely listed as inhibitors | hit rate 3.4% among 340,000 | Huh7.5.1 HCVcc-Cre infection, luciferase reporter, 44 h | AID 651820; also: potency is read from the fitted curve at half-maximal effect
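After 44 h co-culture of compound, cells and HCVcc-Cre (~0.5 moi), substrate is added for 15 min at room temperature and luciferase measured over 15 sec. Cells were seeded at 1,000/well and pre-cultured 4 h.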
Numbers without * were called inactive; i = inactive; ? = inconclusive; . = no result given; + = active, no number; [ ] = dose if it differs, or a comment. Shown are actives, neighbours in structure and some others; about 14% of the full set was active somewhere. Unless noted, calls follow the shape of the dose curve; as a rule, active = well fitted inhibition curve with a large enough effect; inconclusive = small, poorly fitted or top-dose-only effect, or another doubt; inactive = no such curve, though single readings can be large or run the other way. % is scaled to controls: 0 for no effect and ±100 for the full control effect.

SMILES | Pf growth 96h | Lassa entry inh | MARV entry inh | Pf growth 48h | HCMV antiviral | HCV inh
COc1ccccc1-c1ccc(NC2CCCCC2)nn1 | 81% | 25% | ? | 122% | 50 | 22µM*
Cc1nnc(SCC(=O)NC2CC2)s1 | 13µM* | -8%[46.1 µM] | 19%[46.1 µM] | -1% | 8 | 9%
COC(=O)CCC(=O)OC1(C)C(=O)C=C2C=C(C3CC3)N(CCN3CCOCC3)C=C2C1=O (configuration not stated) | 54% | . | . | ? | 15 | 16%
COc1ccc(-c2csc(Nc3ccccc3)[n+]2Cc2ccccc2)cc1 | 13µM* | . | . | -28% | 40 | ?
CCC(=O)N1CCc2cc(Br)cc(S(=O)(=O)CCC(=O)Nc3cccc(CC)c3)c21 | . | 1%[46.1 µM] | 0%[46.1 µM] | . | -4 | .
Cc1nn(-c2ccccc2)c(N)c1C(c1ccccc1)c1c(C)nn(-c2ccccc2)c1N | 13µM* | 7% | 9% | ? | 58 | 8%
O=C(NCCc1csc(-c2cccnc2)n1)c1ccccc1 | ? | 21%[46.1 µM] | . | ? | 3 | 4%
N#CCCN1CCN(C2=NC(=O)C(=C3CCCCC3)S2)CC1 | 2.6µM* | 16% | ? | 0% | 69 | 15%
O=C1c2ccccc2C(Nc2ccc(F)c(Cl)c2)N1c1ccccn1 (configuration not stated) | 4.7µM* | . | . | . | 31 | -11%
CCn1c(C(=O)O)c(CC(=O)Nc2ccccc2F)c2ccccc21 | 46% | . | . | -1% | 7 | 9%
CS(=O)(=O)N(Cc1ccccc1)c1ccccc1C(=O)Nc1ccccc1C(=O)NCc1ccco1 | ? | -2% | 4.1µM* | . | -3 | -15%
CCOc1ccc(S(=O)(=O)Nc2cc(SCC(=O)O)c(O)c3ccccc23)cc1 | 1.9µM* | . | . | 10µM* | 9 | 10µM*
COC(=O)c1ccc(Nc2nnc(-c3ccc(C)c(S(=O)(=O)N4CCN(C)CC4)c3)c3ccccc23)cc1 | . | ? | ? | . | -30 | .
O=C(Nc1ccccc1-c1ccccc1)c1ccc(NC(=O)c2ccco2)cc1 | . | -16% | 7% | 12µM* | -30 | ?
CSc1ccccc1NC(=O)c1cc(-c2cccnc2)nc2ccc(Br)cc12 | ? | ? | ? | ? | -73* | 11µM*
CCOc1ccccc1C(=O)Nc1cccc2cccnc12 | ? | 4%[46.1 µM] | ? | ? | ? | 11µM*
Cc1ccc(C2(CCNCc3ccc(N(C)C)cc3)CCOC(C(C)C)C2)cc1 (configuration not stated) | -13% | ? | ? | ? | -39 | ?
CC1=C(c2ccc(C)c(C)c2)S(=O)(=O)N=C1N1CCC(C(=O)Nc2cccc(F)c2)CC1 | . | -21%[46.1 µM] | . | . | -25 | .
COc1ccc(CNC(=O)c2cc(C)nc3c2c(C)nn3-c2cccc(Cl)c2C)cc1 | . | 20%[46.1 µM] | . | . | -20 | .
COc1cc2c(cc1OC)C(c1ccc(-c3ccc(Cl)cc3Cl)o1)=NCC2 | ? | 14µM* | 6.3µM* | ? | ? | 11µM*
O=C(Oc1ccc(N(C(=O)c2ccncc2)S(=O)(=O)c2ccc(F)cc2)cc1)c1ccncc1 | 2% | 0% | -3% | -16% | -33 | -17%
CCC(=O)N1CCc2cc(S(=O)(=O)NCCC(=O)Nc3ccc(CC)cc3)ccc21 | . | -11%[46.1 µM] | 7%[46.1 µM] | . | -13 | .
CC[C@@H](C)[C@@H](C(=O)N1CCNCC1)n1cc(CCC(=O)O)nn1 | 72% | . | . | 55% | 51 | 17%
CCc1nn(CC(=O)N2CCN(c3cccc(C(F)(F)F)c3)CC2)c(=O)c2cccn12 | . | 2%[46.1 µM] | ? | . | 0 | .
CCCc1c(C)nc2ccc(OC)cc2c1SCCC(=O)O | 12µM* | -8% | -12% | 10% | -2 | 5%
SMILES | Pf growth 96h | Lassa entry inh | MARV entry inh | Pf growth 48h | HCMV antiviral | HCV inh
COc1ccc(C(=O)/C=C2/C(=O)Nc3ccccc32)c(OC)c1 | 3% | ? | ? | -6% | -100* | ?
CC(=O)[C@]12C[C@]3(C)CCCN(C(=O)N[C@@H]1c1ccccc1)C32 (some centres not stated) | . | ? | 10%[14.2 µM] | . | . | .
C=CC1CN2CCC1CC2c1[nH]c2ccccc2c1CCO (configuration not stated) | -4% | 0% | -40% | -7% | -15 | 1%
O=C(CN1C(=O)/C(=C/c2ccccc2)Sc2ccccc21)NCCCN1CCOCC1 | 49% | . | . | -6% | -62* | -17%
CCOC(=O)c1cnc2c(-c3ccc(Cl)cc3)c(C)nn2c1N | 9.3µM* | 11% | 11% | 8% | 17 | 18%
CN(C)C(=O)c1cccc(-c2cccc(-c3nc(C(=O)NCc4ccccc4)cc4c3[C@H](CCO)N(S(=O)C(C)(C)C)C4)c2)c1 (some centres not stated) | . | . | . | . | 19 | .
Cc1ccc2nc(-c3ccc(NC(=O)COC(=O)c4ccco4)cc3)sc2c1 | i | 2.2µM* | 1.3µM* | 246% | -6 | 4%
COc1cc(-c2nnc3sc(Cc4ccccc4)nn23)cc(OC)c1OC | 6.6µM* | -29% | -20% | ? | 35 | -25%
CCCCc1ccc(NC(=O)N2CCN(c3cc(C)nc4ccccc34)CC2)c(C)c1 | ? | . | . | ? | . | 6.3µM*
CC1(C(=O)NCc2ccccc2)CSCC(=O)N1CC(F)(F)F (configuration not stated) | . | . | . | . | -5 | .
CNc1ccc(-c2cccc(CO)c2)cn1 | . | . | . | . | 139 | .
O=C(Cn1c(=O)n(Cc2ccc3c(c2)OCO3)c(=O)c2ccccc21)N1CCCc2ccccc21 | . | ? | -5% | 10µM* | 85 | 14%
COc1ccc(-c2nc(-c3ccccc3)ncc2S(C)(=O)=O)cc1 | 32% | -2% | 0%[14.2 µM] | 0% | -16 | 25%
COC(=O)C[C@@H]1C[C@@H]2c3cc(NS(=O)(=O)c4ccc(F)cc4)ccc3O[C@@H]2[C@H](CO)O1 | . | . | . | . | 11 | .
CC(CCC(=O)NN)C1CCC2C3CCC4CC(O)CCC4(C)C3CCC12C (configuration not stated) | . | 28% | 22% | . | 2 | 12%
CC1CN(C(=O)c2ccccc2)C(=Nc2cccc(S(=O)(=O)N(C)C)c2)S1 (configuration not stated) | ? | ? | ? | 3% | ? | 1%
Cc1sc2ncnc(N/N=C/c3cccc(O)c3)c2c1C | 35% | 28% | 3.2µM* | 64% | ? | ?
O=C(CNC(=S)N(Cc1ccccc1Cl)C1CCCC1)NCCCN1CCOCC1 | -18% | 14% | 23%[46.1 µM] | 10µM* | -13 | 28%
CCOc1ccc(NC(=O)N2CCC(C(N)=O)(N3CCCCC3)CC2)cc1 | 13µM* | 15%[46.1 µM] | 5%[46.1 µM] | 2% | 7 | 6%
N#C/C(=C\C=C\c1ccccc1[N+](=O)[O-])c1nc(-c2ccc3c(c2)OCO3)cs1 | 28% | -1% | -6% | 19% | 4 | 11µM*
CCN(C(=O)CSc1nc2ccccc2n1Cc1cc(C)ccc1C)c1ccccc1 | . | 26%[46.1 µM] | . | . | -6 | .
CCCOc1ccc(C(=O)NCC(c2cccs2)N(C)C)cc1OC (configuration not stated) | 14% | 19% | 23% | 14% | -27 | ?
